# Source: the supplement of paper PMC12632987
# B1: GBRAPL2_83_7416 (protein)
# chain: MKKRVLITHEIEVKSEKVTKEEALDLAGDVAERLREKGIAAVVSVEEEDGVILVEIEALLEDSEEKIKIVEEEVEKLVKRLEELGAEVKLKTEREEEIVP
# B2: GBRAPL2_64_7409 (protein)
# chain: PKVHLAIAYEVEEREEDGKKVLVLDATVYVIKDGEITELEAKVVAEQLSETTWLVKLELKKPDGSVIKREEVVEAPWEDVETEMLELVDEAAREAVEEEE
# B3: GBRAPL2_63_7407 (protein)
# chain: MTVRKVLEALLEHAILDLDTAERLEEALENETDEEELFETLVEAILDIRPELTPEEAREVAEKLVELAKQSEELLKEAVRALTTLSKEEFLAYLDELVAK
# B4: uchl1_122_7428 (protein)
# chain: METVEVVGRRRAIEAFAEIVREVAAEHGIAVEVEIEELSPTTARLTITFDVPPISDEELAAFEEDLARRVAEAVRELGLSPAEFGIAYTKVVRAVRRANA
# B5: uchl1_122_7427 (protein)
# chain: TATVEVVGRRETIETIAEIIREVAAEHGLEVEVRIEELSPTTARLVVTVRVPPISDEELAAFERALEERMARAVEEKGLSRAEVGIATTKVIRAVRRANA
# B6: uchl1_122_7433 (protein)
# chain: MITIEVEVTSSLSPEALAILKEYAARLLDNAEFKEEKLSPGTLLLTVTGELKDVTDEEILAIENEALERASKMQTLTPNQRVSFGNALRRIARAVAKALA
# B7: GBRAPL2_83_7413 (protein)
# chain: MTVRLALELTVTLEGDEEEKEALLDMMVETADELRKLGAAAVVAIEEEDGVLTIVLDVLVVGNKEQVEKVKKKLEEAAKEIKEKFPNAKVEVKVLEEEEL
# B8: GBRAPL2_85_7421 (protein)
# chain: TEKVTIVAHTLEEVVDMSVDVLEALEPKGTVEIEGIVAVPSSELEKALKELPKAAEELKKRLEELAKKRPGLTINAEIRIFNLDTKEFHPKVEKFTVKNE
# B9: GBRAPL2_85_7420 (protein)
# chain: MEKITIVARTLEEAVEMAVDVVEALDPKGEIEVELIVLVPSSELEKAIAELPKAAEELKKKFQELAKKHPGLKINAEIEIFDSDTREFHPDVKKFTVEDK
# B10: uchl1_122_7431 (protein)
# chain: MKTVTVVVRKKDAPILIEIVREVAAEAGMKVEIEEEELSPNVVKLTITIDTTGLTEEQVEAAVEALERRVAEAMKETGSKSTDLRIAVGKIARAIRKAHA
# B11: GBRAPL2_83_7415 (protein)
# chain: VERTVLITTEITVRHPDLTEEEALDLAGDVAARLREHGVKTVVGVEERDGVVHIVLESLTPDDPALRAAIDEEVDALVAELRARGAEVEVRREEEVVDVP
# B12: GBRAPL2_93_7422 (protein)
# chain: MKVKVTIIRLVNGEVVEEEEREVTVEEAKKLIEELLKEAVANGERVIIEIYDKDTGWTFGDYVENEEQAEKALKRAKEILDDLEKEGKEVEITITIEKKT
# B13: GBRAPL2_83_7411 (protein)
# chain: MKIELDVELTVVIKGDEEEVEKIEDMMVETARELRKLGAAAVVATKEEDGVYTFVLDVLYVGDEEGAKKVIELLKESAEKIKKEFPEAKVTVKVVEKKVL
# B14: uchl1_122_7429 (protein)
# chain: MVRVEVVGRRRTVEALAEVIREVAARHGIDVRVEIEELSPTTARLVVDIRVPPMSDAALEAALADLERRAAELVERLGLSRAEVGIATTRIVRGIRRAAA
# B15: uchl1_122_7434 (protein)
# chain: MITIEVDVSSSLSPEVLEIIKEFASRLLDNAEFEEEELSPGTRRLTITGELKDVSDEEILEIENEALERASKLQTLTPNERVSFGNALRRIARAVAKARA
# B16: GBRAPL2_93_7424 (protein)
# chain: NKVELIVKYLENGKLVKEEREVVSVEEAKAKIEELLKEAVENGEKVSIEIEDKDTGWVFGDYVENEEQAKKALERAKEILEDLAEEGKEVEVTIVIEKIT
# B17: uchl1_122_7426 (protein)
# chain: METVEVVGRRETIEALAELIREVAAEHGIEVEVRIEELSPTTARLVVTIRVPPISDEELDALIADLEARAAALVEEKGLPRAEVGIATTKIIRAIRRAAA
# B18: GBRAPL2_85_7419 (protein)
# chain: MEKVTIVARSLAEAVDMAVDVVEALEPEGEIEVDLIVLVPSSELEAALAALPAAAAELKARLQELARRHPGLVVRAEVEIFDSDTREFHPDVRRFTVRDE
# B19: GBRAPL2_83_7414 (protein)
# chain: TTIELDLLLEVKLKGDEEEKEELLDLMVEAADRLRELGASAAVAIKEENGVLEVEVHVIAVGDEELVKKVEEKLKEAAEEIKKKFPKAEVKVEVLERKEL
# B20: GBRAPL2_64_7408 (protein)
# chain: AKVHLAIAYEFKESTENGKKVLKLEATVYVIEDGEITELEAEVTATQLSETTWEVKLVLRQPDGSVLERTEVVTVPYEDVETEMLDLILEAAREAVAARR
# B21: GBRAPL2_93_7425 (protein)
# chain: NEVKVTIKHLVDGELVKEEERTVSVEEAKELIKKKLEEAIAAGNKVIIEIDDEDTGWSFGDYVTDEEQAKKALERAKEILEDLAAEGKKVEVEIVIEKIT
# B22: GBRAPL2_93_7423 (protein)
# chain: MKVKVTVIELENGEVVRREERELSVEEAKELIRELLAEAIAAGNRVIIEIYDKETGWTFGYYAEDEEQAEKAYERTSEVLEDLAAEGKEVEVTITIERLE
# B23: uchl1_122_7436 (protein)
# chain: MITIEVLVTSSLSPEGLAIIKDYAAKLLKDAEFKEEEVSPGTLLLTITGELKDVSDEEILEIRREAEERASKNQNLTPNERVSFGNALRRIARAVAKAKA
# B24: GBRAPL2_83_7418 (protein)
# chain: VKTIRVITYDIEIKSENITEEEALDMAGDVAEELRKKGVKTVVGVEEENGVVHVTLEAIHEDDEELRKLIDEEVEKLVKELEAKGAEVKVKVEEELEEIE
# B25: uchl1_122_7438 (protein)
# chain: MLTIEVDVTSSLSPEGLEILKEYVSKLLDNPKFEEELVSPGTLRLIFTGELKDLTEEEIREIENEALEKAGANQSLTPNQRVSFGNAVRRIARQVAKARA
# B26: GBRAPL2_83_7410 (protein)
# chain: MEVLLELELTVTYKGNEEDKEKILDMLLEAQDKLRELGATAVVAEKLENGVYTFSLYAIYRGPREGAEKVRKTLEEFAEKIKKEFPEAKVEVKVLEEREL
# B27: uchl1_122_7437 (protein)
# chain: MITIEVLVSSSISEKVLEIIKKFASKLLKNPKFKIEQVSPGTLKITITGELKDVSEEEIREIYNEALEELGKLQDITPNEKVSANTALRKIARDVARARR
# B28: uchl1_122_7430 (protein)
# chain: TVTVEAVGRRETMETLAAVITEVLTAAGLTVEVRIEELSPTTARLTVTISGAPLSDAEVDALIEELRRRAAEAVERLGLDRATVGLAVGRVERGVRRLAA
# B29: GBRAPL2_63_7406 (protein)
# chain: SAVRRVLEALLRHAILDLDTAELLDEALETETDEEALYETLVEAILRIRPELTPEEAREVADKLIALAEQSEALLAEAVRDLTTLSKEEFLARLDALVAE
# B30: uchl1_122_7432 (protein)
# chain: AETVTVIVPKEAAPIIVEVLKEVMAEHGATVEVELEELSENTVKITITIDTSGLTEEQVDAAVADLEERMAERFKEAGINSADAKNAVGRIARAIRRAGA
# B31: GBRAPL2_83_7417 (protein)
# chain: VKKLKVITHDIEIKSENITEEEALDMAGDVAAELRKHGIKTVVGVERENGVVKVELESIMEDNEEKEKLVHEEVEKLVEELKKKGAEVKVETEEEIVEVE
# B32: uchl1_122_7435 (protein)
# chain: MITVEVLVTSSLSPAVLAIIKEYASRLLDNAEFELRRVDPGTLLLTVTGELKDVSDEEILAIRREAEERAAKDQTLTPNQRVSFGNALRRIARAVAKALA
# Target: GABARAPL2, P60520
# Sequence (P60520 whole entry, the tested form may be a part): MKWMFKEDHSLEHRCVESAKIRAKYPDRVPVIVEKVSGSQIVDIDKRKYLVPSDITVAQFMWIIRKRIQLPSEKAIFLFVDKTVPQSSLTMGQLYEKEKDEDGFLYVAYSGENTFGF
# Test: median log2 fold change of GCK-ALFA target abundance (FLAG IP / Myc IP barcode read proportion) (log2 ratio); each designed protein is fused to an ALFA-tag nanobody in HEK293 cells to bring the named protein to FLAG-tagged glucokinase (GCK); Myc marks an untargeted standard; higher = target protein stabilised (more abundant)
# Conditions: target protein: 3xFLAG-MCP-GCK-ALFA reporter; HEK293 landing pad (RPLP)
# In short: (§1)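 The readout is target abundance, the per-binder median log2 ratio of FLAG to Myc barcode read proportions. It came from HEK293 landing-pad cells carrying a recombined ALFA-nanobody-fused binder library, induced with 2 μg mL^−1 doxycycline and transfected with a plasmid for a FLAG-tagged target and a Myc-tagged standard. After 48 h, lysates were immunoprecipitated with anti-FLAG and anti-Myc, and circular RNA barcodes were reverse transcribed, amplified and sequenced. Each barcode needed a proportion of at least 10^−7 in both replicates and each binder at least 3 barcodes per replicate, a pseudocount of 10^−6 was added, and the replicates were pooled.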
row,Binder,median log2 fold change
1,B1,0.184
2,B2,-0.0236
3,B3,0.0216
4,B7,-0.417
5,B8,0.266
6,B9,0.19
7,B11,-0.00519
8,B12,0.15
9,B13,-0.364
10,B16,0.137
11,B18,0.0842
12,B19,0.119
13,B20,0.118
14,B21,-0.332
15,B22,-0.302
16,B24,0.388
17,B26,-0.0517
18,B29,-0.0969
19,B31,0.0338

# Target: UCHL1, P09936
# Sequence (P09936 whole entry, looked up): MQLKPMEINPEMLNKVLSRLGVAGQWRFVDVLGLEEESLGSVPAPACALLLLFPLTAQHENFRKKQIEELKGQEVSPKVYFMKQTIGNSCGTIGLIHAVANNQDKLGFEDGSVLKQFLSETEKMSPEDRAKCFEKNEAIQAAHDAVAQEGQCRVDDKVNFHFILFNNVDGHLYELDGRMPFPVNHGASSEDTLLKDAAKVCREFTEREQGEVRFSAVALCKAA
# Test: as above
# Conditions: target protein: 3xFLAG-MCP-GCK-ALFA reporter; HEK293 landing pad (RPLP)
# In short: as §1
row,Binder,median log2 fold change
1,B4,-0.0204
2,B5,0.284
3,B6,0.0352
4,B10,-0.183
5,B14,0.096
6,B15,0.213
7,B17,0.214
8,B23,0.0349
9,B25,0.324
10,B27,-0.0419
11,B28,0.13
12,B30,0.325
13,B32,-0.0374
